# Reference: PubChem BioAssay (NCI)
# The panel holds about 83,000 compounds, 20% with a hit somewhere; the sample as a whole holds those more often.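 Each cell line was grown in a 96-well plate and treated with one concentration of compound for 48 hours. Values below 10 were considered active.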 Values without a mark were called inactive. Calls of active or inactive are those of the source.
# Legend:
# Assay in all cases: NCI-60 one-dose screen, 48 h (100 = growth as untreated, 0 = no growth, -100 = all killed)
# SR leukemia = settings: 10 µM unless noted
# RPMI-8226 leukemia = settings: 10 µM unless noted
# OVCAR-8 ovarian = settings: 10 µM unless noted
# OVCAR-5 ovarian = settings: 10 µM unless noted
# OVCAR-4 ovarian = settings: 10 µM unless noted
# SK-OV-3 ovarian = settings: 10 µM unless noted
# IGROV1 ovarian = settings: 10 µM unless noted
# OVCAR-3 ovarian = settings: 10 µM unless noted
# NCI/ADR-RES ovarian = settings: 10 µM unless noted
# T-47D breast = settings: 10 µM unless noted
# BT-549 breast = settings: 10 µM unless noted
# MDA-MB-435 melanoma = settings: 10 µM unless noted
# SW-620 colon = settings: 10 µM unless noted
# MCF7 breast = settings: 10 µM unless noted
# HCT-116 colon = settings: 10 µM unless noted
# KM12 colon = settings: 10 µM unless noted
# HCC-2998 colon = settings: 10 µM
Structure (SMILES),growth (SR leukemia),growth (RPMI-8226 leukemia),growth (OVCAR-8 ovarian),growth (OVCAR-5 ovarian),growth (OVCAR-4 ovarian),growth (SK-OV-3 ovarian),growth (IGROV1 ovarian),growth (OVCAR-3 ovarian),growth (NCI/ADR-RES ovarian),growth (T-47D breast),growth (BT-549 breast),growth (MDA-MB-435 melanoma),growth (SW-620 colon),growth (MCF7 breast),growth (HCT-116 colon),growth (KM12 colon),growth (HCC-2998 colon)
Cc1cn(-c2cc(NC(=O)c3ccc(C)c(Nc4nccc(-c5cnccn5)n4)c3)cc(C(F)(F)F)c2)cn1,21.5%,54%,47.1%,79%,99.7%,59.4%,85.1%,103%,63.8%,66.7%,98.8%,23.2%,75.5%,69%,42.6%,46.4%,
Cn1ccnc1C(=O)/C=C/c1ccc(CC(=O)Nc2ccc(Br)cc2)cc1,3.22% (active),8.13% (active),3.98% (active),21.8%,43.2%,54.6%,11.3%,11.1%,16.3%,4.43% (active),12.1%,45.6%,,12%,12%,4.87% (active),15.3%
CCCS(=O)(=O)Nc1ccc(F)c(C(=O)c2c[nH]c3ncc(-c4ccc(Cl)cc4)cc23)c1F,15.3%,29.2%,32.1%,49%,49.3%,-0.481% (active),22.1%,65.4%,48.9%,8.42% (active),41.1%,13.4%,78.5%,44.6%,27.3%,32%,
Cc1cc(Nc2cc(N3CCN(C)CC3)nc(/C=C/c3ccccc3)n2)n[nH]1,-13.6% (active),28.3%,36.1%,13.2%,41%,3.69% (active),-30.7% (active),43.8%,15.7%,-24.7% (active),8.9% (active),6.58% (active),,0.852% (active),0.937% (active),-16.9% (active),-61.5% (active)
O=C1NC(=O)/C(=C/c2ccc3nccc(-c4ccncc4)c3c2)S1,-26.5% (active),-16.5% (active),-18.8% (active),-30.1% (active),-22.7% (active),-60.3% (active),-60.1% (active),-30.4% (active),-14.6% (active),-41.7% (active),-36.7% (active),-11% (active),1.44% (active),0.645% (active),-38.6% (active),1.44% (active),
COc1ccc(Br)cc1NC(=O)Nc1cccc2c1ccn2Cc1ccnc(N)c1,7.97% (active),15.2%,21.2%,47.8%,38.8%,26.7%,36.3%,67.4%,31.1%,6.9% (active),51.1%,11.1%,19.4%,16.5%,16.8%,10.3%,
CN1CCN(CCOc2cc(OC3CCOCC3)c3c(Nc4c(Cl)ccc5c4OCO5)ncnc3c2)CC1,38.7%,95.1%,55.6%,29.1%,95.8%,-14.6% (active),-15.6% (active),59.3%,60.7%,-14.3% (active),89.2%,98.3%,,62.8%,35.3%,17.1%,90.7%
C[C@@H](Oc1cc(C(=O)Nc2ccc(C(=O)N3CCN(C)CC3)cc2)nnc1N)c1c(Cl)ccc(F)c1Cl,0.634% (active),36.7%,63.1%,75.3%,78.2%,66.9%,86%,91.6%,76.5%,59.4%,71.7%,68.8%,98.1%,47.1%,49.4%,23%,
ClCc1ccc(-c2ccc(Cn3cnc4nc(Cl)nc(Cl)c43)cc2)cc1,-37.1% (active),-55.8% (active),-72.1% (active),-11.1% (active),46.6%,72.5%,21%,-77.6% (active),24.8%,-10.5% (active),-44.8% (active),-19.5% (active),-46.8% (active),-42.4% (active),-72.4% (active),-63% (active),
COC1CCC(N2C(=O)CNc3ncc(-c4ccc(C(C)(C)O)nc4)nc32)CC1 (configuration not stated),-0.973% (active),-2.19% (active),5.09% (active),9.72% (active),-7.38% (active),-27.6% (active),-2.9% (active),8.66% (active),3.73% (active),-24% (active),-8.77% (active),-27.9% (active),12%,3.23% (active),11.4%,7.39% (active),
CCOC(=O)C1=C(C)NC(=O)NC1c1cc(=O)oc2ccc(C)cc12 (configuration not stated),97.1%,97.5%,102%,107%,106%,104%,103%,110%,102%,94.5%,111%,117%,,91.3%,100%,,96.2%
COc1cc2ncnc(Nc3cccc(Cl)c3F)c2cc1OC(=O)N1CCN(C)C[C@H]1C,62.6%,76.4%,64.2%,46.5%,103%,-6.41% (active),16.4%,69.5%,64.3%,28.5%,93.8%,94.3%,94.2%,63.2%,87.5%,87.8%,
COc1cc2c(cc1OCCCCCCN1CCN(c3ncnc4ccccc34)CC1)N=CC1CCCN1C2=O (configuration not stated),-29.6% (active),-47.4% (active),-12.1% (active),10.2%,-14.4% (active),20.7%,1.08% (active),-6.78% (active),6.93% (active),6.98% (active),-40.8% (active),-77.1% (active),-19.1% (active),11.2%,3.4% (active),-27.9% (active),
CC(C)c1cc(CNc2nc(Nc3cc(C4CC4)[nH]n3)cc(N3CCN(C)CC3)n2)on1,-5.3% (active),-13.3% (active),6.51% (active),18.5%,-8.07% (active),0.435% (active),8.34% (active),15.5%,39.2%,6.24% (active),-21.9% (active),-10.9% (active),7.6% (active),11.5%,3.46% (active),4.41% (active),
Cc1ccc(Nc2nccc(N(C)c3ccc4c(C)n(C)nc4c3)n2)cc1S(N)(=O)=O,18%,20.8%,20.4%,9.38% (active),31.3%,-1.9% (active),3.2% (active),39.9%,48.5%,4.07% (active),25.8%,19.3%,,32.3%,3.7% (active),15%,-5.85% (active)
CC(C)NC[C@@H](C(=O)N1CCN(c2ncnc3c2[C@H](C)C[C@H]3O)CC1)c1ccc(Cl)cc1,45.5%,61.2%,68.3%,54.4%,77.5%,-9.72% (active),0.674% (active),49.7%,84.2%,-9.42% (active),25.2%,68.2%,71.4%,30.9%,61.4%,18.9%,
COc1cc(N2CCC(N(C)C)CC2)ccc1Nc1ncc(Cl)c(Nc2ccccc2P(C)(C)=O)n1,6.79% (active),27.9%,4.01% (active),1.36% (active),18.2%,-77.7% (active),-24.5% (active),16.3%,78.1%,56.2%,-14.1% (active),23.5%,-1.28% (active),33.1%,-19.6% (active),-1.59% (active),
CC(=O)CC1CCCC1c1ccc2ccccc2c1 (configuration not stated),104%,103%,100%,97.2%,112%,101%,101%,105%,,90%,109%,111%,106%,95.9%,104%,106%,86.8%
CNC(=O)c1cccc2cc(Oc3ccnc4cc(OCC5(N)CC5)c(OC)cc34)ccc12,27.6%,81.7%,48.9%,65.3%,49.4%,69.8%,39.5%,61.4%,,92.2%,59.7%,24.1%,46.9%,49.1%,33.2%,,92%
